Measured values taken from PubChem BioAssay AID1159580 (chemical genetic matrix, 2015).
Among all 5,500 compounds or so, about 2,000 (36%) were called active. Inconclusive results (about 18%) are left out. Cut-off read from the data, not from the text of the source: active = normalized growth mostly below about 0.91 (no sharp cut-off); inconclusive = no clear call, values can overlap the other calls; inactive = mostly above about 0.92. The list shows a part of the results.

Assay: chemical genetic growth profiling, strain panel (AID 1159580);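 note: tested at 20 µM; growth read once vehicle control cultures reached saturation at 30 °C; 1 = growth at the plate median or of vehicle wells; lower values mean less growth of the strain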
Conditions: growth OD
[1] = S. cerevisiae deletion strains, locus YDL101C, strain DUN1, stronger effect = lower value
[2] = S. cerevisiae deletion strains, locus YHR030C, strain SLT2, stronger effect = lower value
[3] = S. cerevisiae deletion strains, locus YDR150W, strain NUM1, stronger effect = lower value
[4] = S. cerevisiae deletion strains, locus YGR078C, strain PAC10, stronger effect = lower value

Measured: normalized growth

O=C(ON=C1CCCCC1)c1ccc([N+](=O)[O-])cc1
active: [2] 0.576 | S. cerevisiae deletion strains, locus YLR113W, strain HOG1, stronger effect = lower value 0.69 | S. cerevisiae deletion strains, locus YPL256C, strain CLN2, stronger effect = lower value 0.829
inactive: S. cerevisiae deletion strains, locus YAR019C, strain CDC15, stronger effect = lower value 0.949 | S. cerevisiae deletion strains, locus YBL105C, strain PKC1, stronger effect = lower value 0.959 | S. cerevisiae deletion strains, locus YBR135W, strain CKS1, stronger effect = lower value 0.947 | S. cerevisiae deletion strains, locus YBR136W, strain MEC1, stronger effect = lower value 0.956 | S. cerevisiae deletion strains, locus YBR160W, strain CDC28, stronger effect = lower value 0.959 | S. cerevisiae deletion strains, locus YDL017W, strain CDC7, stronger effect = lower value 0.952 | S. cerevisiae deletion strains, locus YDL028C, strain MPS1, stronger effect = lower value 0.95 | [1] 0.954 | S. cerevisiae deletion strains, locus YDL108W, strain KIN28, stronger effect = lower value 0.948 | S. cerevisiae deletion strains, locus YDL132W, strain cdc53, stronger effect = lower value 0.944 | S. cerevisiae deletion strains, locus YDL214C, strain PRR2, stronger effect = lower value 0.849 | S. cerevisiae deletion strains, locus YDR052C, strain DBF4, stronger effect = lower value 0.962 | S. cerevisiae deletion strains, locus YDR054C, strain cdc34, stronger effect = lower value 0.948 | S. cerevisiae deletion strains, locus YDR226W, strain ADK1, stronger effect = lower value 0.948 | S. cerevisiae deletion strains, locus YDR477W, strain SNF1, stronger effect = lower value 0.833 | S. cerevisiae deletion strains, locus YER123W, strain YCK3, stronger effect = lower value 0.817 | S. cerevisiae deletion strains, locus YER133W, strain GLC7, stronger effect = lower value 0.762 | S. cerevisiae deletion strains, locus YFL009W, strain cdc4, stronger effect = lower value 0.942 | S. cerevisiae deletion strains, locus YFL029C, strain CAK1, stronger effect = lower value 0.938 | S. cerevisiae deletion strains, locus YFR003C, strain YPI1, stronger effect = lower value 0.953 | S. cerevisiae deletion strains, locus YFR019W, strain FAB1, stronger effect = lower value 0.886 | S. cerevisiae deletion strains, locus YFR028C, strain CDC14, stronger effect = lower value 0.942 | S. cerevisiae deletion strains, locus YGR040W, strain KSS1, stronger effect = lower value 0.828 | S. cerevisiae deletion strains, locus YGR052W, strain FMP48, stronger effect = lower value 0.843 | S. cerevisiae deletion strains, locus YGR092W, strain DBF2, stronger effect = lower value 0.889 | S. cerevisiae deletion strains, locus YHR079C, strain IRE1, stronger effect = lower value 0.784 | S. cerevisiae deletion strains, locus YHR082C, strain KSP1, stronger effect = lower value 0.901 | S. cerevisiae deletion strains, locus YHR205W, strain SCH9, stronger effect = lower value 0.829 | S. cerevisiae deletion strains, locus YIL147C, strain SLN1, stronger effect = lower value 0.946 | S. cerevisiae deletion strains, locus YJL095W, strain BCK1, stronger effect = lower value 0.771 | S. cerevisiae deletion strains, locus YJL128C, strain PBS2, stronger effect = lower value 0.981 | S. cerevisiae deletion strains, locus YJL157C, strain FAR1, stronger effect = lower value 0.82 | S. cerevisiae deletion strains, locus YJR016C, strain ILV3, stronger effect = lower value 0.953 | S. cerevisiae deletion strains, locus YJR066W, strain TOR1 (second series), stronger effect = lower value 0.814 | S. cerevisiae deletion strains, locus YJR066W, strain TOR1, stronger effect = lower value 0.838 | S. cerevisiae deletion strains, locus YKL048C, strain ELM1, stronger effect = lower value 0.974 | S. cerevisiae deletion strains, locus YKL067W, strain YNK1, stronger effect = lower value 0.865 | S. cerevisiae deletion strains, locus YKL101W, strain HSL1, stronger effect = lower value 0.881 | S. cerevisiae deletion strains, locus YKL193C, strain SDS22, stronger effect = lower value 0.934 | S. cerevisiae deletion strains, locus YKL203C, strain TOR2, stronger effect = lower value 0.888 | S. cerevisiae deletion strains, locus YLR133W, strain CKI1, stronger effect = lower value 0.874 | S. cerevisiae deletion strains, locus YLR403W, strain SFP1, stronger effect = lower value 0.783 | S. cerevisiae deletion strains, locus YML070W, strain DAK1, stronger effect = lower value 0.819 | S. cerevisiae deletion strains, locus YMR001C, strain CDC5, stronger effect = lower value 0.947 | S. cerevisiae deletion strains, locus YMR205C, strain PFK2 (second series), stronger effect = lower value 0.876 | S. cerevisiae deletion strains, locus YMR277W, strain FCP1, stronger effect = lower value 0.938 | S. cerevisiae deletion strains, locus YNL006W, strain LST8, stronger effect = lower value 0.943 | S. cerevisiae deletion strains, locus YNL020C, strain ARK1, stronger effect = lower value 0.876 | S. cerevisiae deletion strains, locus YNL161W, strain CBK1, stronger effect = lower value 0.941 | S. cerevisiae deletion strains, locus YNL183C, strain NPR1, stronger effect = lower value 0.916 | S. cerevisiae deletion strains, locus YNL207W, strain RIO2, stronger effect = lower value 0.944 | S. cerevisiae deletion strains, locus YNL222W, strain SSU72, stronger effect = lower value 0.948 | S. cerevisiae deletion strains, locus YNL307C, strain MCK1 (second series), stronger effect = lower value 0.851 | S. cerevisiae deletion strains, locus YOL078W, strain AVO1, stronger effect = lower value 0.937 | S. cerevisiae deletion strains, locus YOL136C, strain PFK27, stronger effect = lower value 0.85 | S. cerevisiae deletion strains, locus YOR061W, strain CKA2, stronger effect = lower value 0.867 | S. cerevisiae deletion strains, locus YOR119C, strain RIO1, stronger effect = lower value 0.877 | S. cerevisiae deletion strains, locus YOR231W, strain MKK1, stronger effect = lower value 0.826 | S. cerevisiae deletion strains, locus YOR329C, strain SCD5, stronger effect = lower value 0.949 | S. cerevisiae deletion strains, locus YPL031C, strain PHO85, stronger effect = lower value 0.78 | S. cerevisiae deletion strains, locus YPL153C, strain RAD53, stronger effect = lower value 0.794 | S. cerevisiae deletion strains, locus YPL204W, strain HRR25, stronger effect = lower value 0.784 | S. cerevisiae deletion strains, locus YPL209C, strain IPL1, stronger effect = lower value 0.952 | S. cerevisiae deletion strains, locus YPR025C, strain CCL1, stronger effect = lower value 0.948 | S. cerevisiae deletion strains, locus YPR106W, strain ISR1, stronger effect = lower value 0.969 | S. cerevisiae deletion strains, locus YPR111W, strain DBF20, stronger effect = lower value 0.968 | S. cerevisiae deletion strains, strain NNK1, stronger effect = lower value 0.972 | S. cerevisiae deletion strains, strain TSCII, stronger effect = lower value 0.936

O=[N+]([O-])c1ccc(OCCO)c([N+](=O)[O-])c1
inactive: S. cerevisiae deletion strains, locus YAL013W, strain DEP1, stronger effect = lower value 1 | S. cerevisiae deletion strains, locus YBR229C, strain ROT2, stronger effect = lower value 0.978 | S. cerevisiae deletion strains, locus YCL061C, strain MRC1, stronger effect = lower value 1.04 | [1] 1.01 | [3] 0.981 | S. cerevisiae deletion strains, locus YEL061C, strain CIN8, stronger effect = lower value 0.954 | [4] 1.02 | [2] 1.23 | S. cerevisiae deletion strains, locus YHR087W, strain rtc3, stronger effect = lower value 0.991 | S. cerevisiae deletion strains, locus YJL187C, strain SWE1, stronger effect = lower value 0.991 | S. cerevisiae deletion strains, locus YJR043C, strain POL32, stronger effect = lower value 1.01 | S. cerevisiae deletion strains, locus YJR075W, strain HOC1, stronger effect = lower value 1.03 | S. cerevisiae deletion strains, locus YKL190W, strain CNB1, stronger effect = lower value 1 | S. cerevisiae deletion strains, locus YLR039C, strain RIC1, stronger effect = lower value 1.18 | S. cerevisiae deletion strains, locus YLR058C, strain SHM2 (second series), stronger effect = lower value 0.998 | S. cerevisiae deletion strains, locus YLR085C, strain ARP6, stronger effect = lower value 1 | S. cerevisiae deletion strains, locus YLR262C, strain YPT6, stronger effect = lower value 1.14 | S. cerevisiae deletion strains, locus YML094W, strain GIM5, stronger effect = lower value 1 | S. cerevisiae deletion strains, locus YMR219W, strain ESC1, stronger effect = lower value 0.993 | S. cerevisiae deletion strains, locus YMR263W, strain SAP30, stronger effect = lower value 1.01 | S. cerevisiae deletion strains, locus YNL153C, strain GIM3, stronger effect = lower value 1.01 | S. cerevisiae deletion strains, locus YNL298W, strain CLA4 (second series), stronger effect = lower value 0.987 | S. cerevisiae deletion strains, locus YNL322C, strain KRE1, stronger effect = lower value 0.982 | S. cerevisiae deletion strains, locus YNR030W, strain Alg12, stronger effect = lower value 0.997 | S. cerevisiae deletion strains, locus YOL006C, strain TOP1, stronger effect = lower value 1.01 | S. cerevisiae deletion strains, locus YPL055C, strain LGE1, stronger effect = lower value 0.989 | S. cerevisiae deletion strains, locus YPL241C, strain CIN2, stronger effect = lower value 0.996 | S. cerevisiae deletion strains, locus YPR135W, strain CTF4, stronger effect = lower value 1.11 | S. cerevisiae strains, strain wild type, stronger effect = lower value 0.986

O=[N+]([O-])c1ccc(O[C@@H]2O[C@H](CO)[C@@H](O)[C@H](O)[C@H]2F)c([N+](=O)[O-])c1
inactive: S. cerevisiae deletion strains, locus YAL040C, strain CLN3, stronger effect = lower value 0.994 | S. cerevisiae deletion strains, locus YCL061C, strain MRC1 (second series), stronger effect = lower value 0.991 | [3] 0.991 | S. cerevisiae deletion strains, locus YDR363W, strain ESC2, stronger effect = lower value 1.03 | S. cerevisiae deletion strains, locus YER002W, strain NOP16, stronger effect = lower value 0.969 | [4] 1.01 | S. cerevisiae deletion strains, locus YNL175C, strain NOP13, stronger effect = lower value 0.986 | S. cerevisiae deletion strains, locus YNL197C, strain WHI3, stronger effect = lower value 0.995 | S. cerevisiae deletion strains, locus YNL224C, strain SQS1, stronger effect = lower value 0.984 | S. cerevisiae deletion strains, locus YOR083W, strain WHI5 (second series), stronger effect = lower value 1.02
